The entries come from a sample that favours hits as a whole.
DENV2 CPE rescue: DENV2-induced cell death inhibition; 350,000 compounds, 1.7% hits; DENV2-infected cells, cytopathic effect rescue, plate reader; CPE inhibition, % at 9.99 µM; in the data active = CPE inhibition above about 20%, passing the limit was not always enough; inconclusive = no clear call, values can overlap the other calls; tested in BHK-21 cells;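 note: 0% = median of neutral control wells and 100% = median of positive control wells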
Glyco luc inh: blocks N-linked glycosylation in D54 reporter cells; D54 ERlucT glycosylation luciferase reporter, 24 h; percent of 100 nM tunicamycin response; reporter increase, % at 12.5 µM; 360,000 compounds, 0.23% hits;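 active = mean luciferase reporter signal, scaled so untreated is 0 and the glycosylation-blocking control 100, at or above a set limit in every replicate; inconclusive = mean reaches the limit but not every replicate does; inactive = mean below the limit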;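 note: luciferase carries N-glycosylation sites so blocking glycosylation raises the light; 0% = median of neutral control wells and 100% = median of 100 nM tunicamycin wells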
Rtt109 HAT inh: C. albicans Rtt109 histone acetyltransferase inhibition; Q5AAJ8; purified Rtt109/Vps75, ThioGlo CoA-SH fluorescence, 4 h; inhibition, % at 34.9 µM; 330,000 compounds, 0.16% hits;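 active = inhibition of at least 50% in every replicate; inconclusive = best replicate reaches 50% inhibition but some replicates fall short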
Target sequence (Q5AAJ8 whole entry, looked up): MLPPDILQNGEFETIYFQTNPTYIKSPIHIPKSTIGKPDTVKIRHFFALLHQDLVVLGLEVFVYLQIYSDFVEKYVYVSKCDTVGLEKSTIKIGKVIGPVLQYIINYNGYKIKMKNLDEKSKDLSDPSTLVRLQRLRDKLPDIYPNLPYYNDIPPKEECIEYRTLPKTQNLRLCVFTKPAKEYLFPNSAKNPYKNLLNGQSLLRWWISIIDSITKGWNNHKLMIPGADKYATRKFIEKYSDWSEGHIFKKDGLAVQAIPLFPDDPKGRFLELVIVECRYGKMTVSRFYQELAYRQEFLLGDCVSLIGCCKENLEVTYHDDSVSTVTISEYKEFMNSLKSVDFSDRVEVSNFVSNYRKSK
PglD DTNB: inhibitors of Campylobacter jejuni PglD acetyltransferase. 360,000 compounds, 0.098% hits. purified PglD enzyme, DTNB colorimetric CoA detection. AID 602405. inhibition, % at 12.5 µM; in the data active = inhibition above about 16%, passing the limit was not always enough; inconclusive = no clear call, values can overlap the other calls
An asterisk follows results filed as active; ? = inconclusive; . = no result shown.

SMILES | DENV2 CPE rescue | Glyco luc inh | Rtt109 HAT inh | PglD DTNB
C[C@H](CO)N1C[C@H](C)[C@H](CN(C)C(=O)Nc2ccc(C(F)(F)F)cc2)OCCCC[C@H](C)Oc2ccc(NC(=O)Nc3ccc(C(F)(F)F)cc3)cc2C1=O | -6 | . | . | 1
C[C@@H]1CCCCO[C@H](CN(C)C(=O)Nc2ccc(C(F)(F)F)cc2)[C@H](C)CN([C@@H](C)CO)C(=O)c2cc(NC(=O)Nc3ccc(C(F)(F)F)cc3)ccc2O1 | 30* | . | . | -3
COc1ccccc1C(=O)Nc1ccc(OCC(=O)N2CC(C)CC(C)C2)cc1 (stereo not drawn) | 3 | -3 | 53* | 2
CC1(C)OC(=O)C2=C(C[C@@H](C3CCCCC3)O[C@H]2c2ccccc2)O1 | 18 | . | . | .
Cc1ccc(S(=O)(=O)N[C@H]2CC[C@H](CCNC(=O)C3CCCC3)O[C@H]2CO)cc1 | 27* | . | . | -3
CCC(=O)Nc1ccc2c(c1)OC[C@@H](C)N(C(=O)CN1CCOCC1)C[C@H](C)[C@@H](OC)CN(C)C2=O | 12 | . | . | -1
CCOC(=O)c1cc2c(=Cc3ccc(N(C)C)cc3)c3ccccc3n2[n+]1C | 35* | 40* | 5 | .
COc1ccc2c3c([nH]c2c1)[C@@H](CO)N(C(=O)CN(C)C)CC31CN(CC2CCCC2)C1 | 28* | . | . | .
O=C(/C=C/[C@H]1O[C@@H](n2ccc(=O)[nH]c2=O)[C@H](O)[C@@H]1O)NCc1cccs1 | 23* | 3 | . | -3
CC(/C=N/N1CCN(c2ccccn2)CC1)=C\c1ccccc1 | 23* | 3 | 0 | -4
C[C@@H]1CN([C@@H](C)CO)C(=O)Cc2cc(NS(=O)(=O)c3cccs3)ccc2O[C@H]1CN(C)C(=O)Nc1ccc(C(F)(F)F)cc1 | 8 | . | . | 2
C[C@@H]1CCCCO[C@H](CN(C)Cc2ccc(C(F)(F)F)cc2)[C@H](C)CN([C@@H](C)CO)C(=O)c2cc(NC(=O)c3ccccc3)ccc2O1 | 140* | . | . | -2
CCc1cc(Cn2nc(-c3ccccc3)cc2C(=O)NCc2cccc(Br)c2)on1 | 90* | -6 | 9 | 3
Cc1ccccc1S(=O)(=O)N1CC[C@@H]2[C@H]1c1cc(-c3ccc(C#N)cc3)ccc1N[C@@H]2CO | 77* | . | . | 0
CCOc1ccccc1N1CCN(C(=O)c2ccncc2)CC1 | . | -2 | 51* | .
Cc1ccc(S(=O)(=O)Nc2cccc3c2O[C@@H](CN(C)C(=O)NC(C)C)[C@H](C)CN([C@@H](C)CO)C3=O)cc1 | 7 | . | . | -1
COCC(=O)N(C)C[C@@H]1Oc2ncc(C#CC3(O)CCCC3)cc2C(=O)N([C@@H](C)CO)C[C@@H]1C | -5 | . | . | 0
Nc1cccnc1Oc1ccc(F)cc1 | 0 | 2 | -3 | .
CCN1C(=O)N[C@H]2C[C@@H](c3ccccc3)[C@@H](C)[C@@H](C(=O)N3CCCC3)C[C@H]21 | -6 | . | . | .
CCCC(=O)N1CC2(CCN(C(=O)Nc3cccc(F)c3)CC2)c2c(n(C)c3cc(OC)ccc23)[C@@H]1CO | 13 | . | . | .
CC(C)=CCOc1c2ccoc2c(OCC=C(C)C)c2oc(=O)ccc12 | 2 | -3 | 1 | -1
N#Cc1cccc(-c2ccc(C3[C@H]4CNC[C@@H]3N4C(=O)Nc3ccccc3F)cc2)c1 (stereo partly drawn) | 5 | . | . | .
O=C(C[C@@H]1CC[C@H](NC(=O)Nc2ccc3c(c2)OCO3)[C@H](CO)O1)NCc1ccc2c(c1)OCO2 | -1 | . | . | 9
OC[C@@H]1CC[C@@H]2O[C@H](CCc3ccc(-c4ccc(F)cc4)cc3)[C@@H](n3cc(C4CC4)nn3)C[C@@H]2O1 | 3 | . | . | .
CNC(=O)C[C@@H]1CC[C@H]2[C@H](COc3ccc(NC(=O)NCc4ccccc4)cc3C(=O)N2C)O1 | 1 | . | . | 2
SMILES | DENV2 CPE rescue | Glyco luc inh | Rtt109 HAT inh | PglD DTNB
CCC(=O)Nc1ccc2c(c1)C(=O)N(C)C[C@H](OC)[C@H](C)CN(C(=O)c1ccc(F)cc1)[C@@H](C)CO2 | 12 | . | . | 5
CN(C)c1ccc(/C=C/c2ccc3c4ccccc4ccc3[n+]2-c2ccccc2)cc1 | . | ? | 64* | 1
Cn1c(=O)c2c(nc(NC3CCCCC3)n2Cc2ccccc2)n(C)c1=O | -9 | 0 | 3 | -5
O=C(NC1CCCCC1)N[C@H]1C=C[C@@H](CC(=O)N2CCOCC2)O[C@H]1CO | ? | . | . | 2
CC(C)NC(=O)Nc1ccc2c(c1)CC(=O)N([C@@H](C)CO)C[C@@H](C)[C@H](CN(C)CC1CCCCC1)O2 | 11 | . | . | 0
CO[C@H]1CN(C)C(=O)c2ccc(NC(=O)CC(F)(F)F)cc2OC[C@@H](C)N(C(=O)c2ccccc2F)C[C@H]1C | 62* | . | . | .
O=C(Cc1ccccn1)NCC[C@H]1CC[C@H](NC(=O)Nc2ccccc2)[C@H](CO)O1 | 1 | . | . | -12
C[C@@H]1CCCCO[C@@H](CN(C)S(=O)(=O)c2ccc(Cl)cc2)[C@@H](C)CN([C@@H](C)CO)C(=O)c2cc(NC(=O)Nc3ccccc3)ccc2O1 | -1 | . | . | -11

Compound activity as filed in PubChem.
